Measurements as given in PubChem BioAssay (NCATS).
Values joined by “and” are separate entries in the source; they are usually repeats but may differ in a detail not shown here. Equal values may be shown once. Records with an inconclusive call do not appear. Active and inactive are the calls of the source. The call rests on the fitted dose curve; in most records, active means well fitted curve in the direction sought with a large enough effect; inconclusive means small, poorly fitted or top-dose-only effect, or another doubt; inactive means no such curve, though single readings can be large; an effect the other way counts as inactive or inconclusive.

Tests used:
CRL-7250 = normal cell line; assay: Cytotoxic Profiling of Annotated Libraries Using Quantitative High-Throughput Screening (AID 1296008); conditions: Five cell lines viability, CellTiter-Glo ATP luminescence, 48-72 h; max response: active compounds read low; further: nearly all actives have a fitted effect of over 60% in size; on max response: on the % scale 0 is the no-effect control and ±100 the full control effect
Method in brief: (§1)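 Compounds were pin-transferred onto cells and incubated 48 or 72 hr at 37 degree Celsius, 95% humidity. CellTiter-Glo was added, plates sat 10 min at room temperature, then ATP-coupled luminescence was imaged as the viability read-out.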

HEK293 = assay: as above; conditions: Five cell lines viability, CellTiter-Glo ATP luminescence, 48-72 h; max response: active compounds read low
Method in brief: as §1

HaCat [1] = assay: as above; conditions: Five cell lines viability, CellTiter-Glo ATP luminescence, 48-72 h; max response: active compounds read low
Method in brief: as §1

NIH3T3 [2] = assay: as above; conditions: Five cell lines viability, CellTiter-Glo ATP luminescence, 48-72 h; max response: active compounds read low
Method in brief: as §1

HACAT [3] = assay: qHTS assay to identify novel small-molecules to repurpose for Merkel cell carcinoma treatment (AID 1296009); conditions: MCC and control cell lines, CellTiter-Glo viability, 72 h; at 44.8 µM (top of the series) unless noted; further: nearly all actives have a fitted effect of over 60% in size; on activity change, negative = cytotoxicity: on the % scale 0 is the no-effect control and ±100 the full control effect
Method in brief: (§2)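 Luminescence from CellTiter-Glo, read 10 min after addition at room temperature, reported viability following a 72 hr, 37 degree celsius treatment with NPC or MIPE compounds in titration; values normalized to plate controls.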

HEK293T = assay: as above; conditions: MCC and control cell lines, CellTiter-Glo viability, 72 h; at 44.8 µM (top of the series) unless noted
Method in brief: as §2

MCC-13 = assay: as above; conditions: MCC and control cell lines, CellTiter-Glo viability, 72 h; series mostly up to 46 µM
Method in brief: as §2

MCC-26 = assay: as above; conditions: MCC and control cell lines, CellTiter-Glo viability, 72 h; series mostly up to 46 µM
Method in brief: as §2

MKL-1 = assay: as above; conditions: MCC and control cell lines, CellTiter-Glo viability, 72 h; series mostly up to 46 µM
Method in brief: as §2

MKL-2 = assay: as above; conditions: MCC and control cell lines, CellTiter-Glo viability, 72 h; series mostly up to 46 µM
Method in brief: as §2

UISO = assay: as above; conditions: MCC and control cell lines, CellTiter-Glo viability, 72 h; series mostly up to 46 µM
Method in brief: as §2

WaGa = assay: as above; conditions: MCC and control cell lines, CellTiter-Glo viability, 72 h; series mostly up to 46 µM
Method in brief: as §2

C33A = assay: Primary qHTS to identify gynecologic anti-cancer compounds using libraries of approved drugs and bioactive compounds (AID 1345084); conditions: Gynecologic cancer cell panel viability, ATPlite luminescence, 48 h; series mostly up to 57.5 µM; further: nearly all actives have a fitted effect of over 55% in size
Method in brief: (§3)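 48 h compound exposure at 37 C, 5% CO2; five-point qHTS. ATPlite luminescence readout of cell ATP.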

CAOV3 = assay: as above; conditions: Gynecologic cancer cell panel viability, ATPlite luminescence, 48 h; series mostly up to 57.5 µM
Method in brief: as §3

TAB109 = assay: qHTS profiling for inhibitors of Plasmodium falciparum proliferation (AID 504749); further: nearly all actives have a fitted effect of over 60% in size; conditions: P. falciparum in erythrocytes, SYBR Green DNA, 72 h; series mostly up to 28.7 µM
Method in brief: (§4)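 Fluorescence of SYBR Green-bound parasite DNA, read at 485/535 nm, served as the growth measure. Infected erythrocytes were cultured with compound 72 h; artemisinin (0.29 uM) and DMSO wells defined the normalization range.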

TAB113 = assay: as above; conditions: P. falciparum in erythrocytes, SYBR Green DNA, 72 h; series mostly up to 28.7 µM
Method in brief: as §4

TAB165 = assay: as above; conditions: P. falciparum in erythrocytes, SYBR Green DNA, 72 h; series mostly up to 28.7 µM
Method in brief: as §4

W2 = assay: as above; conditions: P. falciparum in erythrocytes, SYBR Green DNA, 72 h; series mostly up to 28.7 µM
Method in brief: as §4

NIH3T3 [4] = assay: qHTS assay to identify novel small-molecules to repurpose for Merkel cell carcinoma treatment (AID 1296009); conditions: MCC and control cell lines, CellTiter-Glo viability, 72 h; at 44.8 µM (top of the series) unless noted; further: nearly all actives have a fitted effect of over 60% in size; on activity change, negative = cytotoxicity: on the % scale 0 is the no-effect control and ±100 the full control effect
Method in brief: as §2

KB-3-1 = assay: Cytotoxic Profiling of Annotated Libraries Using Quantitative High-Throughput Screening (AID 1296008); conditions: Five cell lines viability, CellTiter-Glo ATP luminescence, 48-72 h; max response: active compounds read low; further: nearly all actives have a fitted effect of over 60% in size; on max response: on the % scale 0 is the no-effect control and ±100 the full control effect
Method in brief: as §1
Potency means the concentration at half of the fitted maximal effect.

C[C@@H](O)[C@H](N)C(=O)O
inactive: max response (CRL-7250) -2.34% | outcome (HEK293) | outcome (HaCat [1]) | max response (NIH3T3 [2]) -1.06% | outcome (HACAT [3]) inactive [at 17.4 µM] | outcome (HEK293T) inactive [at 17.4 µM] | Potency (MCC-13) | Potency (MCC-26) | Potency (MKL-1) | Potency (MKL-2) | Potency (UISO) | Potency (WaGa) | Potency (C33A) | Potency (CAOV3)

NC(=O)c1ncn([C@@H]2O[C@H](CO)[C@@H](O)[C@H]2O)n1
inactive: Potency (CAOV3)

C[C@](N)(Cc1ccc(O)cc1)C(=O)O
inactive: Potency (TAB109) | Potency (TAB113) | Potency (TAB165) | Potency (W2) | activity change, negative = cytotoxicity (MCC-13) 6.34% [at 4.84 µM] | activity change, negative = cytotoxicity (MCC-26) 5.04% [at 4.84 µM] | activity change, negative = cytotoxicity (MKL-1) -2.87% [at 4.84 µM] | activity change, negative = cytotoxicity (MKL-2) 7.48% [at 4.84 µM] | outcome (NIH3T3 [4]) inactive [at 4.96 µM] | activity change, negative = cytotoxicity (UISO) 17.6% [at 4.84 µM] | activity change, negative = cytotoxicity (WaGa) -0.23% [at 4.84 µM] | activity change, negative = cytotoxicity (C33A) 11.8% [at 6.55 µM] | activity change, negative = cytotoxicity (CAOV3) 1.31% [at 6.55 µM]

CCN(CC)CCNC(=O)c1c(C)[nH]c(/C=C2\C(=O)Nc3ccc(F)cc32)c1C
inactive: max response (KB-3-1) -5.42% | max response (NIH3T3 [2]) -10.6% | Potency (C33A)
active: Potency (TAB109) 8.91 µM | Potency (TAB113) 10 µM | Potency (TAB165) 7.08 µM | Potency (W2) 4.26 µM | Potency (HEK293) 8.41 µM | Potency (MCC-13) 23.7 µM | Potency (MKL-1) 2.99 µM | Potency (MKL-2) 2.99 µM | Potency (UISO) 11.9 µM | Potency (WaGa) 11.9 µM | Potency (CAOV3) 25.1 µM

CCCCN(CCCC)CC(O)c1cc(Cl)cc2c1-c1ccc(Cl)cc1/C2=C/c1ccc(Cl)cc1 (centres undefined)
inactive: max response (HaCat [1]) -7.84% | max response (KB-3-1) -7.25% | Potency (MCC-13) | Potency (MCC-26) | Potency (WaGa) | Potency (C33A) | Potency (CAOV3)
active: Potency (TAB109) 0.0126 µM | Potency (TAB113) 0.0056 µM | Potency (TAB165) 0.0079 µM

CCN(CC)CCSC(=O)C(c1ccccc1)c1ccccc1
inactive: Potency (TAB109) | Potency (TAB113) | Potency (TAB165) | max response (CRL-7250) -12.1% | max response (HaCat [1]) -3.95% | max response (KB-3-1) 12.2% and -4.64% | max response (NIH3T3 [2]) -1.72% | Potency (MCC-13) | Potency (MCC-26) | Potency (MKL-1) | Potency (UISO) | Potency (C33A) | Potency (CAOV3)

CC1=C(CC(=O)O)c2cc(F)ccc2/C1=C\c1ccc(S(C)=O)cc1 (centres undefined)
inactive: Potency (TAB109) | Potency (TAB113) | Potency (TAB165) | outcome (HaCat [1]) | Potency (C33A) | Potency (CAOV3)

CC(=O)Oc1ccc(C2(c3ccc(OC(C)=O)cc3)C(=O)Nc3ccccc32)cc1
inactive: Potency (TAB109) | Potency (TAB113) | Potency (TAB165) | Potency (W2) | max response (HEK293) 1.93% | max response (HaCat [1]) -16.5% | max response (NIH3T3 [2]) -14.8% | Potency (MCC-13) | Potency (MCC-26) | Potency (MKL-1) | Potency (MKL-2) | Potency (WaGa) | Potency (C33A) | Potency (CAOV3)

CC(C)c1c(C(=O)Nc2ccccc2)c(-c2ccccc2)c(-c2ccc(F)cc2)n1CC[C@@H](O)C[C@@H](O)CC(=O)O
inactive: max response (KB-3-1) -3.5% | max response (NIH3T3 [2]) -9.75% and 4.05% | Potency (C33A) | Potency (CAOV3)
active: Potency (CRL-7250) 6.68 µM and 2.73 µM | Potency (MCC-13) 23.7 µM | Potency (MCC-26) 23.7 µM | Potency (MKL-1) 3.35 µM | Potency (MKL-2) 2.66 µM | Potency (UISO) 10.6 µM | Potency (WaGa) 7.5 µM

O=C1NC(=O)[C@@]2(CCOc3ccc(F)cc32)N1
inactive: Potency (TAB109) | Potency (TAB113) | Potency (TAB165) | Potency (W2) | outcome (HEK293T) | Potency (MCC-13) | Potency (MCC-26) | Potency (MKL-1) | Potency (MKL-2) | Potency (UISO) | Potency (WaGa) | Potency (C33A)

CN(C)CCC=C1c2ccccc2CCc2ccccc21
inactive: outcome (HaCat [1]) | max response (KB-3-1) -15.7% | max response (NIH3T3 [2]) -1.26% | outcome (HACAT [3]) | Potency (MCC-13) | Potency (MCC-26) | Potency (MKL-1) | Potency (UISO) | Potency (C33A) | Potency (CAOV3)

CNCC(O)c1ccc(O)c(O)c1 (centres undefined)
inactive: max response (HaCat [1]) -0.0091% | max response (NIH3T3 [2]) -1.98%
active: Potency (MKL-1) 16.8 µM | Potency (MKL-2) 13.3 µM | Potency (UISO) 16.8 µM

CN(C)CCOC(C)(c1ccccc1)c1ccccn1 (centres undefined)
inactive: Potency (MCC-13) | Potency (MCC-26) | Potency (MKL-1) | Potency (MKL-2) | Potency (UISO) | Potency (WaGa) | Potency (C33A) | Potency (CAOV3)

[Cl][In]([Cl])[Cl]
inactive: max response (HEK293) 1.84% | max response (KB-3-1) 0.288% and -3.71% | max response (NIH3T3 [2]) -11.3% | Potency (MCC-26) | Potency (MKL-1) | Potency (MKL-2) | Potency (WaGa) | Potency (C33A)
active: Potency (W2) 7.57 µM

CN(C)CCCN1c2ccccc2Sc2ccc(Cl)cc21
active: Potency (TAB165) 8.91 µM | Potency (W2) 1.07 µM | Potency (MKL-1) 23.7 µM | Potency (WaGa) 26.6 µM
inactive: max response (KB-3-1) -6.48%

Cc1c(O)cccc1C(=O)N[C@@H](CSc1ccccc1)[C@H](O)CN1C[C@H]2CCCC[C@H]2C[C@H]1C(=O)NC(C)(C)C
active: Potency (TAB113) 12.6 µM | Potency (TAB165) 10 µM | Potency (W2) 8.49 µM
inactive: Potency (MCC-26)

OCCN1CCN(CCCN2c3ccccc3Sc3ccc(Cl)cc32)CC1
active: Potency (W2) 3.22 µM | Potency (HEK293) 11.9 µM | Potency (MCC-26) 26.6 µM | Potency (UISO) 26.6 µM | Potency (C33A) 20 µM
inactive: max response (KB-3-1) -16%

CC1(C)Oc2ccc(C#N)cc2[C@@H](N2CCCC2=O)[C@@H]1O
inactive: outcome (CRL-7250) | max response (HEK293) -3.16% | max response (KB-3-1) -0.98% and -8.03% | max response (NIH3T3 [2]) -6.15% | Potency (MCC-13) | Potency (MCC-26) | Potency (MKL-1) | Potency (MKL-2) | Potency (UISO) | Potency (WaGa) | Potency (C33A) | Potency (CAOV3)

O=C1Nc2ccc(Cl)cc2[C@@](C#CC2CC2)(C(F)(F)F)O1
inactive: max response (CRL-7250) -9.32% and 4.5% | outcome (HaCat [1]) | max response (KB-3-1) 17.8% and -24.9% | max response (NIH3T3 [2]) 3.57% | outcome (HACAT [3]) | Potency (MCC-26) | Potency (C33A)
